Inconclusive results are not listed. Unmarked numbers belong to inactive results. Active and inactive are the calls of the source. Calls come from the whole dose curve; as a rule, active = well fitted cell-killing curve with a large enough effect in the repeat runs; inconclusive = weak or mixed curves, or effect the other way; inactive = flat fitted curve, though single readings scatter.
Assay: cAMP Responsive Elements (CRE) small molecule antagonists, cell-based qHTS assay: qHTS cell viability counter screen (AID 2060913); note: nearly all actives have a fitted effect of over 40% in size
Conditions: CRE-bla HEK293T viability, CellTiter-Glo luminescence, 5 h; series mostly up to 92.4 µM; viability change, negative = cytotoxic: at the top concentration
Source text: U.S. Tox21 Program National Center for Advancing Translational Sciences [NCATS] Division of Preclinical Innovation [DPI] U.S. Environmental Protection Agency [EPA] National Institutes of Environmental Health Sciences [NIEHS] National Toxicology Program [NTP] U.S. Food and Drug Administration [FDA] Tox21 Assay Overview: CREB (cyclic-AMP Responsive Element Binding Protein) is a cellular transcription factor. It binds to certain DNA sequences called cAMP Responsive Elements (CRE) and regulates the transcription of the genes. […] This cell line can be used to find agonists/antagonists of the cyclic AMP signaling pathway. The activation of the report gene under culture conditions can be detected by fluorescence intensity. This cell line has been used to screen the Tox21 10K compound library to identify agonists that induce oxidative stress. The cytotoxicity of the Tox21 compound library against the CRE-bla cell line was tested in parallel by measuring the cell viability using CellTiter-Glo assay (Promega, Madison, WI) in the same wells.
Tox21 Assay Protocol Summary: CRE-bla Hek 293T cells were suspended in assay medium (DMEM containing 10% dialyzed FBS, 0.1 mM NEAA, 1 mM sodium pyruvate and 25 mM HEPES) and dispensed at 2,000 cells/4 uL /well into 1536-well black wall/clear bottom plates using a Multidrop Combi (ThermoFisher Scientific, Waltham, MA) dispenser. After the assay plates were incubated at 37 C/5% CO2 for 18 hrs, 23 nL of compounds dissolved in DMSO, positive controls or DMSO only was transferred to the assay plate by a pintool workstation (Kalypsys, San Diego, CA), followed by addition of 1 uL of 1.25uM NKH477 (0.25 uM as final concentration) in assay medium using a Flying Reagent Dispenser (Aurora Discovery, San Diego, CA). The plates were incubated at 37 C and 5% CO2 for 3 hrs. Then 1 uL of LiveBLAzer B/G FRET substrate (Invitrogen, Carlsbad, CA) was added to each well using Bioraptr Flying Reagent Dispenser (FRD, Aurora Discovery, San Diego, CA). The plates were incubated at room temperature for 2 h, then fluorescence intensities were measured using an Envision plate reader (PerkinElmer, Shelton, CT) at Excitation 405nm, Emission 460nm and 530nm. The % activity was determined from the ratio of 460nm/530nm. For cell viability readout that measures cytotoxicity, 4 uL /well of CellTiter-Glo reagent was added into the assay plates using Bioraptr FRD. After 30 min incubation at room temperature, the luminescence intensity in the assay plates was measured using a ViewLux (PerkinElmer, Shelton, CT) plate reader.
% is set by controls: 0 for no effect and ±100 for the full control effect; potency is the fitted concentration of half-maximal effect.

| Structure (SMILES) | viability change, negative = cytotoxic | Potency |
| --- | --- | --- |
| CC[C@H](C)[C@@H](C(=O)O)n1sc2ccccc2c1=O | -1.23% | – |
| NC(=O)/N=N/C(N)=O | – | inactive |
| Cc1ccc2oc(CN(Cc3ccccc3)C(=O)Nc3c(F)cc(F)cc3F)c(-c3ccc(Cl)cc3)c2c1 | -16.3% | – |
| CC(C)(C)c1cc(CCC(=O)NN)cc(C(C)(C)C)c1O | -6.01% | – |
| CCCCCCCCCCCSCC(=O)O | -0.0077% | – |
| C1=Cc2ccccc2C1 | -0.508% | – |
| CCC(C)=O | 4.98% | – |
| CCCCOC(=O)CCC(C)=O | 1.09% | – |
| COc1c(C)c2c(c(O)c1C/C=C(\C)CCC(=O)OCCN1CCOCC1)C(=O)OC2 | 11.6% [at 42.5 µM] | – |
| CN(C(=O)C(Cl)Cl)c1ccc(OC(=O)c2ccco2)cc1 | -0.595% [at 42.5 µM] | – |
| CNC(=O)N(c1ccccc1)c1ccccc1 | 0.18% | – |
| CC1=CC[C@H](CC=O)C1(C)C | 0.84% | – |
| CC(N)CCCC(C)(C)O (stereo not given) | -1.68% [at 42.5 µM] | – |
| COc1cc(NS(=O)(=O)c2ccc(N)cc2)nc(C)n1 | 0.291% [at 42.5 µM] | – |
| C/C=C/c1ccc(OC)c(OC)c1 | 2.8% | – |
| CCCCCCCC(=O)OCC(COC(=O)CCCCCCC)OC(=O)CCCCCCC | – | inactive |
| CC(=O)CC(c1ccccc1)c1c(O)c2ccccc2oc1=O (stereo not given) | – | inactive |
| Cc1c[nH]c(=S)[nH]c1=O | -12.5% | – |
| Cc1ccc(C(=O)O)cc1[N+](=O)[O-] | 4.77% | – |
| CC(=O)OCC=C(C)C | -0.198% [at 42.5 µM] | – |

| Structure (SMILES) | viability change, negative = cytotoxic | Potency |
| --- | --- | --- |
| CN1[C@@H]2CC[C@H]1CC(NC(=O)n1c(=O)[nH]c3ccccc31)C2 (stereo not given in full) | 0.0535% [at 42.5 µM] | – |
| C=CN1CCCCCC1=O | 2.52% | – |
| COc1ccc(-c2nc3ccc(C4=NNC(=O)CC4C)cc3[nH]2)cc1 (stereo not given) | -5.35% [at 42.5 µM] | – |
| CCN(CC)CCc1nc(-c2ccccc2)no1 | 5.59% [at 42.5 µM] | – |
| OCCC(F)(F)C(F)(F)C(F)(F)C(F)(F)C(F)(F)C(F)(F)F | 4.17% | – |
| CN=C(N)NC(=O)Nc1c(C)cccc1C | 3.64% [at 42.5 µM] | – |
| NC(=O)c1ccccc1O | – | inactive |
| CCCCC(CC)COCC1CO1 (stereo not given) | 2.53% | – |
| CC1(CN2CCC(n3c(=O)[nH]c4ccccc43)CC2)OCc2ccccc2-n2cccc21 (stereo not given) | -4.36% [at 42.5 µM] | – |
| CCOc1ccc2c(c1)C(C)CC(C)(C)N2 (stereo not given) | -4.72% | – |
| CCOC(CN1CCN(CC(C)C(=O)c2ccccc2)CC1)c1ccccc1 (stereo not given) | 1.27% [at 18.9 µM] | – |
| OC1CCCCC1 | – | inactive |
| Cc1ccc(S(=O)(=O)C(I)I)cc1 | – | 61.1 µM (active) |
| CSc1ccc2c(c1)C(N1CCN(C)CC1)Cc1ccccc1S2 (stereo not given) | -14.6% [at 42.5 µM] | – |
| CCN(CC)CC | -16% | – |
| CC1CC(O)CC(C)(C)C1 (stereo not given) | -5.46% | – |
| CCCCCCCCCCCCCCCCCC(=O)OCCCCCCCCCCCCCC(C)C | -17.9% | – |
| O=C(O)CCCc1c[nH]c2ccccc12 | -1.87% | – |
| CC(C)(O)c1ccc(CNC(=O)c2cccnc2Oc2ccc3nonc3c2)cc1 | -10.8% | – |
| CC(C)(C)c1ccc(O)c(C(C)(C)C)c1 | – | 48.6 µM (active) |

— PubChem BioAssay (Tox21)
